Holding throughout (details): mRNA level, 48 h; actives raise or lower the signal
Read-out in assay [1]: Keratin 19 (KRT19), KRT19 (gene 3880)
In words: LTEA_HepaRG_KRT19: Life Technologies and Expression Analysis (LTEA) Assay for Keratin 19 (KRT19) using HepaRG (AID 2283512). Put shortly: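 HepaRG, 48 h chemical exposure, 8-pt half-log CRC from 100 uM, 0.5% DMSO vehicle, duplicates. Readout: TaqMan qRT-PCR of KRT19 mRNA, housekeeping-normalized (ACTB/GAPDH/POLR2A). Bidirectional fit vs DMSO baseline.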

Read-out in assay [2]: JUN Transcription Factor, JUN (gene 3725)
In words: LTEA_HepaRG_JUN: Life Technologies and Expression Analysis (LTEA) Assay for JUN Transcription Factor using HepaRG (AID 2283513). Put shortly:
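Read-out is JUN transcript level by TaqMan qRT-PCR, normalized to ACTB, GAPDH and POLR2A, after 48 h chemical treatment of HepaRG cells. Concentration-response spanned eight half-log points up to 100 uM in 0.5% DMSO.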

Read-out in assay [3]: Lipase C (LIPC), LIPC (gene 3990)
Briefly: LTEA_HepaRG_LIPC: Life Technologies and Expression Analysis (LTEA) Assay for Lipase C (LIPC) using HepaRG (AID 2283514). Put shortly:
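In this multiplexed gene-expression screen, human HepaRG cultures received test chemicals for 48 h across eight concentrations with 100 uM highest, in duplicate. Values reflect LIPC mRNA induction or suppression versus DMSO vehicle, from normalized qRT-PCR.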

Read-out in assay [4]: Lipoprotein lipase (LPL), LPL (gene 4023)
Briefly: LTEA_HepaRG_LPL: Life Technologies and Expression Analysis (LTEA) Assay for Lipoprotein lipase (LPL) using HepaRG (AID 2283515). Put shortly:
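Concentration-response testing used half-log steps from 100 uM in 0.5% DMSO on human HepaRG cells, 48 h, duplicate wells. Phenobarbital 1 mM served as induction control; LPL mRNA was normalized to ACTB, GAPDH, POLR2A.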

Read-out in assay [5]: MicroRNA 122 (MIR122), gene 406906
In words: LTEA_HepaRG_MIR122: Life Technologies and Expression Analysis (LTEA) Assay for MicroRNA 122 (MIR122) using HepaRG (AID 2283516). Also: the transcript read is the microRNA miR-122. Put shortly: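 Human liver HepaRG cultures receive test chemicals for 48 h at eight half-log concentrations from 100 uM. Expression is quantified by qRT-PCR with ACTB/GAPDH/POLR2A normalization and fitted bidirectionally against 0.5% DMSO.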

Read-out in assay [6]: matrix metalloproteinase-10 (MMP10), MMP10 (gene 4319)
In words: LTEA_HepaRG_MMP10: Life Technologies and Expression Analysis (LTEA) Assay for matrix metalloproteinase-10 (MMP10) using HepaRG (AID 2283517). Put shortly:
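In differentiated HepaRG cultures kept in 0.5% DMSO, test chemicals act for 48 h over an eight-point range with a top dose of 100 uM. Expression is then quantified by TaqMan RT-PCR against ACTB, GAPDH and POLR2A.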

Read-out in assay [7]: Paternally Expressed 10 (PEG10), PEG10 (gene 23089)
In words: LTEA_HepaRG_PEG10: Life Technologies and Expression Analysis (LTEA) Assay for Paternally Expressed 10 (PEG10) using HepaRG (AID 2283520).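 As to AC50: differentiated HepaRG human liver cells in serum-free induction medium with 0.5% DMSO; PEG10 transcript by qRT-PCR normalised to ACTB GAPDH and POLR2A.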 Put shortly: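 Human HepaRG cultures are dosed for 48 h across an eight-point half-log series starting at 100 uM, with 0.5% DMSO as vehicle and baseline. Gain or loss of PEG10 transcript is measured by qRT-PCR and fitted in both directions.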

Read-out in assay [8]: Nuclear factor NF-kappa-B p105 subunit (Homo sapiens) (UniProt P19838)
In words: LTEA_HepaRG_NFKB1: Life Technologies and Expression Analysis (LTEA) Assay for Nuclear Factor Kappa B Subunit 1 (NFKB1) using HepaRG (AID 2283521).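 As to outcome: differentiated human HepaRG liver cells in serum-free induction medium; TaqMan qRT-PCR transcript normalised to ACTB GAPDH and POLR2A housekeeping genes.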 Put shortly:
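HepaRG, 48 h exposure; 8-pt half-log series from 100 uM in 0.5% DMSO; duplicates. Readout: NFKB1 mRNA by qRT-PCR (Fluidigm arrays), housekeeping-normalized. Gain/loss fit vs DMSO baseline.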

For 24 compounds, AC50 and outcome results are on record in PubChem BioAssay (EPA / NIEHS).

Usually AC50 stands for the concentration at which the activity in the assay is half-maximal.

Where “and” joins values, the source holds several entries; their conditions need not be identical. Equal entries are not always repeated. A structure can be active in one record and inactive in another. Calls of active or inactive are those of the source. The calls were made as follows: active = hit-call score of the fitted dose curve at least 0.9, where 1 is the maximum; inactive = score below 0.9.

Sequence of Nuclear factor NF-kappa-B p105 subunit (Homo sapiens) (P19838 whole entry, looked up): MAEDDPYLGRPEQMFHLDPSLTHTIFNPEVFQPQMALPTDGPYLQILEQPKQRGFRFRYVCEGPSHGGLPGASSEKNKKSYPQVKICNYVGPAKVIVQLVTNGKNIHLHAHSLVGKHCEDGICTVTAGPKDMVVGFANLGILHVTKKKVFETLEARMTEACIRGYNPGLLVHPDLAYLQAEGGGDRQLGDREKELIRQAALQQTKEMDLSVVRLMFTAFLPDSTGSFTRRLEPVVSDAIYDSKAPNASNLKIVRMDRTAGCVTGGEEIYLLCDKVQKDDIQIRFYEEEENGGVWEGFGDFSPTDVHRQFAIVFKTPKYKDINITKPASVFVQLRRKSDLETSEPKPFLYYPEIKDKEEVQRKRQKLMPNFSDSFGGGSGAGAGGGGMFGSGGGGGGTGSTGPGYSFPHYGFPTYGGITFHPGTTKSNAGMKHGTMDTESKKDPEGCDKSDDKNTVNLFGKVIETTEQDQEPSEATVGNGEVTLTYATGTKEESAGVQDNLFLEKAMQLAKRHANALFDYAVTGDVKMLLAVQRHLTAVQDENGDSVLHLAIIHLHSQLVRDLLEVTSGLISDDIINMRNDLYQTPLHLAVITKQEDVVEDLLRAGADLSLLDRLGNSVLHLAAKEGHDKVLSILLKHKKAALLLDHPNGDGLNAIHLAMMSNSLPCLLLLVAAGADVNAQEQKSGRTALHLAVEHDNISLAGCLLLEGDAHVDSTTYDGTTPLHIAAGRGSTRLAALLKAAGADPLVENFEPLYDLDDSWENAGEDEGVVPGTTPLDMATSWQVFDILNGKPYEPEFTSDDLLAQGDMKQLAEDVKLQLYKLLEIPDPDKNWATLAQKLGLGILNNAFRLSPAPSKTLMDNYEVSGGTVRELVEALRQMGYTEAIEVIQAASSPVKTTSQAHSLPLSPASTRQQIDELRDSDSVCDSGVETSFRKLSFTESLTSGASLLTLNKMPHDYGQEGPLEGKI

On to `C[C@H]1[C@H](c2ccc(Cl)cc2)SC(=O)N1C(=O)NC1CCCCC1`, for which the half-maximal activity concentration (AC50) in assay [1] is 50 µM (active); in assay [3] it was 36.5 µM (active); in assay [4], 60.7 µM (active); in assay [5], 60 µM (active); in assay [6] it was 79.5 µM (active); in assay [7], 12.8 µM (active). Besides, the call in assay [2] was inactive.
Take `CC1(C)C(C=C(Cl)Cl)C1C(=O)OC(C#N)c1ccc(F)c(Oc2ccccc2)c1` (configuration not stated): the compound was classed as inactive in assay [1], in assay [2], in assay [3], in assay [4], in assay [5] and in assay [6]. Further, the call in assay [7] and in assay [8] was inactive.
Turning to `O=C(O)CCCOc1ccc(Cl)cc1Cl`, the outcome in assay [1], in assay [2], in assay [3], in assay [4], in assay [5] and in assay [6] was inactive. Further, in assay [7], the AC50 was 10.4 µM (active).
On to `CCOC1Oc2ccc(OS(C)(=O)=O)cc2C1(C)C` (configuration not stated), for which the AC50 was 66 µM (active) in assay [1]; 74 µM (active) in assay [3]; 76.4 µM (active) in assay [4]; 78.7 µM (active) in assay [5]; 28.4 µM (active) in assay [7]; 9.92 µM (active) in assay [8]. The call in assay [2] and in assay [6] was inactive.
Regarding `COP(=O)(OC)OC=C(Cl)Cl`, the call in assay [1], in assay [2], in assay [3], in assay [4], in assay [5] and in assay [6] was inactive. In addition, the compound was classed as inactive in assay [7] and in assay [8].
For the compound `CCN(CC)C(=O)SCc1ccc(Cl)cc1`, the outcome in assay [1], in assay [2], in assay [3], in assay [4], in assay [5] and in assay [6] was inactive. For the same compound, the compound was called inactive in assay [7] and in assay [8].
In the case of `COP(=S)(OC)Oc1ccc(SC)c(C)c1`, the outcome in assay [1], in assay [2], in assay [3], in assay [4], in assay [5] and in assay [6] was inactive. Also, the call in assay [8] was inactive. The AC50 in assay [7] was 9.92 µM (active).
Consider `Cc1[nH]c(=O)n(C(C)(C)C)c(=O)c1Cl`, for which, in assay [1], the AC50 was 50 µM (active). The outcome in assay [2], in assay [3], in assay [4], in assay [5], in assay [6] and in assay [7] was inactive. Moreover, the call in assay [8] was inactive.
On to `O=[N+]([O-])c1c(Cl)c(Cl)c(Cl)c(Cl)c1Cl`, for which the AC50 in assay [1] was 38.6 µM (active); in assay [7] it was 69.8 µM (active). The result in assay [2], in assay [3], in assay [4], in assay [5], in assay [6] and in assay [8] was inactive.
Take `CC(C)OC(=O)Nc1cccc(Cl)c1`: the compound was classed as inactive in assay [1], in assay [2], in assay [3], in assay [4], in assay [5] and in assay [6]. Further, the outcome in assay [7] and in assay [8] was inactive.
With `O=C(O)C(F)(F)C(F)(F)C(F)(F)C(F)(F)C(F)(F)C(F)(F)C(F)(F)F`, the compound was called inactive in assay [1], in assay [2], in assay [3], in assay [4], in assay [5] and in assay [6]. Also, the compound was called inactive in assay [7] and in assay [8].
For `CN1CSC(=S)N(C)C1`, the outcome in assay [1], in assay [2], in assay [3], in assay [4], in assay [5] and in assay [6] was inactive. For the same compound, the compound was classed as inactive in assay [7] and in assay [8].
Consider `C#CCN1C(=O)COc2cc(F)c(N3C(=O)C4=C(CCCC4)C3=O)cc21`, for which the call in assay [1], in assay [2], in assay [4], in assay [5], in assay [6] and in assay [8] was inactive. In addition, the half-maximal activity concentration (AC50) in assay [3] is 26.3 µM (active); in assay [7] it was 37.8 µM (active).
Regarding `OCCOc1ccccc1`, the result in assay [1], in assay [2], in assay [3], in assay [4], in assay [5] and in assay [6] was inactive. Further, the call in assay [7] was inactive.
Turning to `O=S1OCC2C(CO1)C1(Cl)C(Cl)=C(Cl)C2(Cl)C1(Cl)Cl` (configuration not stated), the compound was called inactive in assay [1], in assay [2], in assay [6], in assay [7] and in assay [8]. Also, the half-maximal activity concentration (AC50) is 62.7 µM (active) in assay [3], 87.5 µM (active) in assay [4] and 89.1 µM (active) in assay [5].
In the case of `ClC1C(Cl)C(Cl)C(Cl)C(Cl)C1Cl` (configuration not stated), the outcome in assay [1], in assay [2], in assay [3], in assay [4], in assay [5] and in assay [6] was inactive. Also, in assay [8], the outcome was inactive. Besides, the AC50 in assay [7] was 4.25 µM (active) and 27.6 µM (active).
As to `CNC(=O)Oc1cccc(N=CN(C)C)c1`, the compound was called inactive in assay [1], in assay [2], in assay [3], in assay [4], in assay [5] and in assay [6]. Moreover, the outcome in assay [7] was inactive.
Consider `O=C(Nc1ccccc1)Nc1cnns1`, for which the AC50 in assay [1] was 50 µM (active); in assay [3] it was 76.9 µM (active); in assay [4], 81.5 µM (active); in assay [5] it was 69.2 µM (active); in assay [7] it was 61.5 µM (active). In addition, the compound was called inactive in assay [2], in assay [6] and in assay [8].
On to `CC(C)N(C(=O)COc1nnc(C(F)(F)F)s1)c1ccc(F)cc1`, for which the outcome in assay [1], in assay [2], in assay [3], in assay [4], in assay [5] and in assay [6] was inactive. In addition, the compound was called inactive in assay [8]. Moreover, the concentration at half-maximal activity (AC50) in assay [7] is 22.2 µM (active).
With `COc1nn(CSP(=S)(OC)OC)c(=O)s1`, the outcome in assay [1], in assay [2], in assay [3], in assay [4], in assay [5] and in assay [6] was inactive. For the same compound, the result in assay [7] and in assay [8] was inactive.
For the compound `CC[C@H](C)[C@H]1O[C@]2(C=C[C@@H]1C)C[C@@H]1C[C@@H](C/C=C(\C)[C@@H](O[C@H]3C[C@H](OC)[C@@H](O[C@H]4C[C@H](OC)[C@@H](O)[C@H](C)O4)[C@H](C)O3)[C@@H](C)/C=C/C=C3\CO[C@@H]4[C@H](O)C(C)=C[C@@H](C(=O)O1)[C@]34O)O2` (tested in a mixture with another compound), the AC50 was 7.94 µM (active) in assay [1]; 18.8 µM (active) in assay [2]; 13.8 µM (active) in assay [3]; 13.5 µM (active) in assay [4]; 7.42 µM (active) in assay [5]; 11.7 µM (active) in assay [6]. Further, the AC50 in assay [7] is 49.3 µM (active). For the same compound, the outcome in assay [8] was inactive.
On to `CCCN(CCC)c1c([N+](=O)[O-])cc(C(F)(F)F)cc1[N+](=O)[O-]`, for which the call in assay [1], in assay [2], in assay [3], in assay [4], in assay [5] and in assay [6] was inactive. For the same compound, the outcome in assay [7] and in assay [8] was inactive.
With `CC(C)(C)C(O)C(Oc1ccc(Cl)cc1)n1cncn1` (configuration not stated), the outcome in assay [1], in assay [2], in assay [3], in assay [4], in assay [5] and in assay [6] was inactive. The call in assay [7] and in assay [8] was inactive. Also, in assay [7], the half-maximal activity concentration (AC50) was 1.4 µM (active).
As to `O=C(O)COc1ccc(Cl)cc1Cl`, the call in assay [1], in assay [2], in assay [3], in assay [5] and in assay [6] was inactive. Further, the half-maximal activity concentration (AC50) in assay [7] was 10.1 µM (active).
